Measurements: PubChem BioAssay (Tox21)
Records with an inconclusive call do not appear. Activity calls are given as the source filed them. Unless noted, the call rests on the fitted dose curve; in most records, active means well fitted curve in the direction sought with a large enough effect in the repeat runs; inconclusive means weak or mixed curves; inactive means flat fitted curve, though single readings scatter.

Experiments:
[1] = qHTS assay to test for compound auto fluorescence at 535 nm (green) in HEK293 cells (AID 720680)
[2] = qHTS assay to test for compound auto fluorescence at 460 nm (blue) in HEK293 cell free culture (AID 720681)
Summary of the method: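 Test compounds were pinned into cell-free culture medium (DMEM with 10% FBS) and fluorescence was read directly at Ex/Em 405/460 nm. Signals were expressed as fluorescence equivalents of triamterene, with DMSO vehicle as control.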

[3] = qHTS assay to test for compound auto fluorescence at 535 nm (green) in HEK293 cell free culture (AID 720682)
Summary of the method: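 DMEM + 10% FBS, cell-free; cpd or DMSO pinned in; Ex485/Em535 read; output as fluorescein-equivalent signal.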

[4] = qHTS assay to test for compound auto fluorescence at 590 nm (red) in HEK293 cell free culture (AID 720683)
Summary of the method: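 Tox21 10K library compounds were pinned into cell-free DMEM with 10% FBS and fluorescence was read at excitation 540 nm. Activity is expressed as Rose Bengal sodium equivalency.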

[5] = qHTS assay to test for compound auto fluorescence at 590 nm (red) in HepG2 cell free culture (AID 720684)
Summary of the method: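 Red fluorescence (540 nm excitation, 590 nm emission) was measured after compound transfer into cell-free MEM supplemented with 10% FBS. Values are equivalencies against Rose Bengal sodium.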

[6] = qHTS assay to test for compound auto fluorescence at 460 nm (blue) in HepG2 cell free culture (AID 720685)
Summary of the method: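 Compound (23 nL) or DMSO pinned into cell-free MEM with 10% FBS; blue fluorescence read at 405/460 nm excitation/emission, expressed as auto-fluorescence equivalency to triamterene.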

[7] = qHTS assay to test for compound auto fluorescence at 535 nm (green) in HepG2 cell free culture (AID 720686)
[8] = qHTS assay to test for compound auto fluorescence at 460 nm (blue) in HepG2 cells (AID 720687)
Summary of the method: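 Cells (2,000/well in MEM with 10% FBS) attached overnight at 37 C, then were exposed to compound or DMSO for 1 hr at 37 C, 5% CO2. Fluorescence read at Ex/Em 405/460 nm, expressed as triamterene-equivalent signal.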

[9] = biological target: Glucocorticoid receptor (Homo sapiens) (UniProt P04150); assay: qHTS assay to identify small molecule agonists of the glucocorticoid receptor (GR) signaling pathway (AID 720691; active means well fitted activation curve with a large enough effect in the signal ratio in the repeat runs, not every such curve was filed as active; the % refers to the signal ratio)
Summary of the method: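 Fluorescence intensity from LiveBLAzer B/G FRET substrate (2 h, room temperature) reports beta-lactamase expression driven by the glucocorticoid response element in GR-bla HeLa cells after 18 h compound exposure at 37 C.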

[10] = biological target: Glucocorticoid receptor (Homo sapiens) (UniProt P04150); assay: qHTS assay to identify small molecule antagonists of the glucocorticoid receptor (GR) signaling pathway (AID 720692; active means well fitted inhibition curve with a large enough effect in the signal ratio in the repeat runs, not every such curve was filed as active; the % refers to the signal ratio)
Summary of the method: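 HeLa GR-bla cells; cmpd + dex 5 nM final, 18 h 37 C; LiveBLAzer B/G FRET substrate 2 h RT; fluorescence intensity read. Antagonist mode, qHTS.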

Measured: Potency

Chain of Glucocorticoid receptor (Homo sapiens) (P04150 whole entry, looked up): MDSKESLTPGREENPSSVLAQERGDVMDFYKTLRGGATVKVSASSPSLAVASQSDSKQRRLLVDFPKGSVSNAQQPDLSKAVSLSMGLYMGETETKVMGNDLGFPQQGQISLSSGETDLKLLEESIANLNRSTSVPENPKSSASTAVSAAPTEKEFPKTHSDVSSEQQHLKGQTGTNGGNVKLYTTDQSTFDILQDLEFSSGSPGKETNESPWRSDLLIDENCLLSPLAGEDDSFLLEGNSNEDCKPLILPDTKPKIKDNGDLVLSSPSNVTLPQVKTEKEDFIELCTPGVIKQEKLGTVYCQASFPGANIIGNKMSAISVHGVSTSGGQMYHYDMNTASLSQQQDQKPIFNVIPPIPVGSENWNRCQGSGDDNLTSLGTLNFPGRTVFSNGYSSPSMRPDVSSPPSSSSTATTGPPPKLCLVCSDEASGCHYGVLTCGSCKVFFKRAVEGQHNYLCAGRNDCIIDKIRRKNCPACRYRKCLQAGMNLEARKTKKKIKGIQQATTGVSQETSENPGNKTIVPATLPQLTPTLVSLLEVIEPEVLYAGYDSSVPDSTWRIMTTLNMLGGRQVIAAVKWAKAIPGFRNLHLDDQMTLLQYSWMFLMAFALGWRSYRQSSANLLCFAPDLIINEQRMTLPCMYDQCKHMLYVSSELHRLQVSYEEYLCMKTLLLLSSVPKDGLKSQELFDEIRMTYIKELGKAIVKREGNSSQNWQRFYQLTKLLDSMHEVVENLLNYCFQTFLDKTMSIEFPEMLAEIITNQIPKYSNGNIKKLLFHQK

CCCCCCCCCCCCCCCC(=O)OC(C)C
not listed: [9] | [10]
inactive: all other assays above

Cc1ccc(S(=O)(=O)N=C=O)cc1
inactive: all assays above

c1ccc2c(c1)Cc1ccccc1-2
inactive: all assays above

COc1cc(OC)c(C(=O)CCCN2CCCC2)c(OC)c1
not listed: [9]
inactive: all other assays above

CC(=O)OCc1ccco1
not listed: [9] | [10]
inactive: all other assays above

O=C(O)CCCCCCCCC(=O)O
not listed: [9] | [10]
inactive: all other assays above

Cc1ccc2ncccc2c1
inactive: all assays above

CN1C(=O)CC[C@H]1c1cccnc1
not listed: [9] | [10]
inactive: all other assays above

CC(C)CC(=O)CC(C)CC(C)C (configuration not stated)
not listed: [9]
inactive: all other assays above

O=C1C(c2[nH]c3ccccc3c2O)=Nc2ccccc21
not listed: [10]
inactive: all other assays above

C[C@]12CCC(=O)C=C1CC[C@@H]1[C@@H]2[C@@H](O)C[C@@]2(C)[C@H]1CC[C@]2(O)C(=O)CO
not listed: [9] | [10]
inactive: all other assays above

C=C(C)C(=O)OCC(C)C
not listed: [9] | [10]
inactive: all other assays above

CC1(C)OC[C@@H]2O[C@@]3(C(=O)O)OC(C)(C)O[C@H]3[C@@H]2O1
not listed: [9] | [10]
inactive: all other assays above

Cc1ccc(C(C)C)c(O)c1
inactive: all assays above

O=C(OCC1CCC2OC2C1)C1CCC2OC2C1 (configuration not stated)
inactive: all assays above

CCCCCCCCCCCCCCCCO
inactive: all assays above

CNC(=S)N(C)C
inactive: all assays above

COC(=O)c1cccnc1
inactive: all assays above

O=[N+]([O-])c1ccc2nc[nH]c2c1
not listed: [9] | [10]
inactive: all other assays above

C=CC(C)CCCC(C)(C)O (configuration not stated)
not listed: [9] | [10]
inactive: all other assays above

CC1(C)NC(=O)NC1=O
inactive: all assays above

C=CC[N+](C)(C)CC=C
inactive: all assays above

CC(=O)OCCOC(C)=O
inactive: all assays above

CCCCCCCO
inactive: all assays above

COc1ccc([N+](=O)[O-])cc1N
inactive: all assays above

Clc1ccccn1
not listed: [9] | [10]
inactive: all other assays above
